CHT block = inhibits the human high affinity choline transporter. CHT-expressing cells, membrane potential dye, choline response; active compounds read low. 310,000 compounds, 0.86% hits. B-score at 10 µM. AID 488975. Q9GZV3;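 active = B-score over 3 SD under the library average, and starting fluorescence ratio not unusually high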;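 also: choline stimulus applied at its EC90 after an EC20 pre-addition; B-score computed on integrated fluorescence ratio after choline addition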
Target sequence (Q9GZV3 whole entry, looked up): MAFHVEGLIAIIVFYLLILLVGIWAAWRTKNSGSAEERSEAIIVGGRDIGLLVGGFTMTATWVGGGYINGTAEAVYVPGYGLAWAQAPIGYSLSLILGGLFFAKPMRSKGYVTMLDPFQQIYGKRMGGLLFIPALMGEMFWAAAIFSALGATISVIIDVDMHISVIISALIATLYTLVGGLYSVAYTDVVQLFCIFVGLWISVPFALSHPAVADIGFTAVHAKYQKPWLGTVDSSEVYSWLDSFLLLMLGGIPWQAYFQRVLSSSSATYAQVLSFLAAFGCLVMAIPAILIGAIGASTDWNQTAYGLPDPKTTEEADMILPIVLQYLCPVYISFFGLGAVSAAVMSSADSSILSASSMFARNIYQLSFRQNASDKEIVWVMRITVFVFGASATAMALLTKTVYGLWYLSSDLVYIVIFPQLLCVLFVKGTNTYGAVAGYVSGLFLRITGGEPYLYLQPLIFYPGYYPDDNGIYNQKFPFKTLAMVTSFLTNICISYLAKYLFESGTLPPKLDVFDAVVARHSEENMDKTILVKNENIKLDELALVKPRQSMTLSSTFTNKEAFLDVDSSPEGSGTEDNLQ
beta cell repl = inducers of beta-cell replication in MIN6 cells | MIN6 cells proliferation, ATPlite luminescence, 48 h; cells starved in 0.2% serum; 100% = growth in 10% serum | proliferation, % at 10 µM | 330,000 compounds, 0.29% hits;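 active = compounds whose signal lies at least 3.5 SD above the mean of all wells on their plate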;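 also: 0% = DMSO-treated cells in low-serum medium and 100% = 10% serum control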
CHT allo act = human CHT allosteric activation; Q9GZV3; CHT-expressing cells, membrane potential dye, choline EC20; active compounds read high; LV-AA mutant CHT in HEK293 cells; B-score at 10 µM; 310,000 compounds, 0.49% hits; AID 488977;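 active = initial fluorescence not abnormally high and integrated response B-score, plate-corrected, over 3 SD above library mean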
H9c2 TAG inh = reduces triacylglycerol accumulation in H9c2 cells | inhibition, % at 12.5 µM | 230,000 compounds, 0.66% hits | Nile Red lipid (TAG) fluorescence; cells loaded with 200 µM oleic acid;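 active = pattern-corrected inhibition of lipid staining of at least 50% with the nuclear-stain viability signal not falling by more than 50%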;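 also: 0% = DMSO wells and 100% = triacsin C control wells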
CHT block conf = human CHT inhibition, confirmatory screen; shares compounds with CHT block; CHT-expressing cells, choline membrane potential dye; LV-to-AA substituted CHT, HEK293 cells; CHT activity remaining % of control (active compounds read low), % at 10 µM; 2,400 compounds, 70% hits;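 active = choline transporter activity left, mean of duplicates at 10 µM, below buffer-only control mean minus 3 SD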;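 also: depolarization triggered by choline at its EC90 following an EC20 pre-addition; 0% = hemicholinium-3 full block and 100% = buffer-only control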
HEK293 CHT ctr = activity in parental HEK293 cells lacking CHT. shares compounds with CHT block. membrane potential dye, choline response; active = decrease or increase beyond buffer ±3SD. membrane potential ratio readout (active if shifted either direction beyond buffer ±3SD; no single direction) at 10 µM. 2,400 compounds, 4% hits. AID 493222;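 also: parental cells lack the transporter so any hit is non-specific; ratio is peak minus trough fluorescence over baseline after EC90 choline challenge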
Numbers without * were called inactive; i = inactive; · = no result shown. Hits are enriched below; roughly 1.7% of the tested compounds scored in any of these assays.

SMILES	CHT block	beta cell repl	CHT allo act	H9c2 TAG inh	CHT block conf	HEK293 CHT ctr
CCOC(=O)c1c(CSC(=N)N)n(C)c2cc(Br)c(OC(C)=O)cc12	i	-6	i	21	·	·
O=C(NCCc1ccccc1)C(=O)NCC1OCCCN1S(=O)(=O)c1cccs1 (centres undefined)	i	-2	i	·	·	·
CSCCC(NC(=O)c1ccco1)C(=O)NCC1CCCO1 (centres undefined)	·	-4	·	13	·	·
COc1cc(C=Nc2cccc(C)c2)c(O)c([N+](=O)[O-])c1	-6.9*	0	i	·	68%*	i
O=C(CNc1cc(S(=O)(=O)N2CCOCC2)ccc1NCC1CCCO1)Nc1cccc(F)c1 (centres undefined)	i	-1	i	6	·	·
CC(NC(=O)c1ccc(F)cc1)c1ccc2c(c1)CCCC2 (centres undefined)	-6.2*	-2	i	-14	41%*	i
O=C(CSc1nncn1-c1ccccc1F)NC1CC1	·	3	·	-5	·	·
COc1ccc2nc(NC(=O)Cn3cnc4ccccc4c3=O)sc2c1	i	0	i	-6	·	·
CCN1CCCC1CNC(=O)c1ccc2c(c1)N(Cc1cccc(Cl)c1)C(=O)c1ccccc1S2(=O)=O (centres undefined)	-12*	-4	i	·	28%*	i
O=C(O)CCN1C(=O)CC(N2C(=O)/C(=C/c3ccc(Cl)cc3)SC2=S)C1=O (centres undefined)	-6.2*	-2	i	·	58%*	i
CCC(C(=O)Nc1ccc(OC)c(Cl)c1)c1ccccc1 (centres undefined)	-6.6*	0	i	·	i	i
CC1CCC(NC(=O)c2cccc(S(=O)(=O)N3CCN(C)CC3)c2)CC1 (centres undefined)	-13*	-1	i	1	9.1%*	i
CC1CCN(S(=O)(=O)c2ccc3c(c2)N(CC(=O)NCCN2C(C)CCCC2C)C(=O)CS3)CC1 (centres undefined)	-10*	0	i	·	17%*	i
CC[C@H](C)[C@H]1CNC(=S)N1CC1CCN(CCC(C)C)CC1	·	·	·	5	·	·
O=C(CN(C(=O)CNC(=O)c1ccco1)c1ccc2c(c1)OCO2)NC1CCCCC1	i	-2	i	-4	·	·
O=C(NCCN1CCCC1)c1cccc(Cl)c1	i	-2	i	·	·	·
Cn1nc(C(F)(F)F)c(-c2ccccc2)c1NC(=O)c1ccco1	-5.6*	-1	i	0	36%*	i
Cc1ccc(/C(O)=C2/C(=O)C(=O)N(CC(=O)O)C2c2ccc([N+](=O)[O-])cc2)cc1 (centres undefined)	i	-1	i	·	·	·
Cc1cc(C)nc(N2N=C(CSc3ccc(Cl)cc3)CC2=O)n1	-5*	-3	i	10	42%*	i
Cc1ccc(F)cc1C(=O)N1CCCCC1c1cc(C(=O)Nc2cccc(C#N)c2)no1 (centres undefined)	·	·	·	5	·	·
CCCCN1CCc2c1nc1ccc(Br)cc1c2N	-5.6*	-4	i	·	51%*	i
CN(CC(=O)Nc1ccc(F)c(F)c1F)C(=O)CCN1C(=O)C2CCCCC2C1=O (centres undefined)	·	-6	·	-3	·	·
CCCC(=O)Nc1c(C(=O)OCC)oc2ccccc12	i	1	i	-10	·	·
CCc1ccc(S(=O)(=O)NCc2cn3ccsc3n2)s1	i	3	i	·	·	·
Cc1c(C(=O)C(=O)NCc2cccs2)c2ccccc2n1C	i	1	i	-12	·	·
SMILES	CHT block	beta cell repl	CHT allo act	H9c2 TAG inh	CHT block conf	HEK293 CHT ctr
Cc1cc(C)n2nc(SCc3cccc(S(=O)(=O)N(C)C)c3)nc2n1	-5.3*	0	i	·	68%*	i
CCC1CCCCN1CCCNC(=O)c1ccc2c(c1)c(C)c(C)n2CC (centres undefined)	i	-1	i	·	·	·
CCOc1[nH]c(/N=C/c2ccco2)c(C#N)c1C#N	-5.1*	5	i	-1	53%*	i
Cc1ccc(CSc2nnc(CCNC(=O)OC(C)(C)C)o2)cc1	-5.3*	-2	i	2	69%*	i
COc1ccc(/C=N/NC(=O)CCSc2nc3ccccc3s2)cc1	i	-2	i	19	·	·
Nc1ncc(Br)cc1S(=O)(=O)Nc1cc(C(F)(F)F)cc(C(F)(F)F)c1	-12*	-4	i	·	29%*	i
Cc1cc(SCC(=O)Nc2cccc(S(N)(=O)=O)c2)c(C)cc1Br	i	2	i	-1	·	·
CC1CN(C(=O)CCC(=O)NC(C)c2ccccc2)c2cc(Cl)ccc2O1 (centres undefined)	i	0	i	6	24%*	i
CC1(C(=O)NS(=O)(=O)C2CC2)CCCN(C(=O)c2ccco2)C1 (centres undefined)	·	·	·	2	·	·
NS(=O)(=O)c1ccc(CCNCc2ccccc2OCc2ccc(Cl)cc2)cc1	-5.1*	-4	i	·	27%*	i
COc1ccc(CN(C)C[C@@H]2OCc3cnnn3CCCC(=O)N([C@@H](C)CO)C[C@H]2C)cc1	·	·	·	6	·	·
CCc1nc2ccc(C(=O)N(CC)CCN(C)C)cn2c1N(CC)CCOC	·	·	·	6	·	·
CCCCn1nc2cc(C(=O)N[C@H](C)C3CCCCC3)ccc2c1OCC	-11*	1	i	27	5.4%*	i
COc1ccc(C(C#N)=Cc2cccc(OC)c2OC)cc1	·	·	·	9	·	·
CCn1c(Cc2c(C)[nH]c3ccccc23)nnc1SCC(=O)NCc1ccccc1	i	0	i	-3	·	·
COc1cccc(OCCSc2nnc3sc4ccccc4n23)c1	-8.7*	-3	i	-2	i	i
COc1ccccc1C(=O)NC(C)c1cccc2ccccc12 (centres undefined)	-5.7*	0	i	·	54%*	i
CCC(C(=O)NCCCN1CC(C)CC(C)C1)n1nc(C)c2sc3ccccc3c2c1=O (centres undefined)	-8.8*	-2	i	·	16%*	i
Cc1cnc(C(=O)OCC(=O)c2ccc[nH]2)cn1	i	-3	i	-5	·	·
COc1ccc(NC(=O)N2CCN(c3nc4ccccc4n3C(C)C)CC2)cc1	i	5	i	6	·	·
Cc1onc(-c2ccccc2)c1C(=O)NNC(=S)NC(=O)c1ccc(Br)cc1	-6.2*	·	i	·	55%*	i
CS(=O)(=O)N(CC(O)Cn1c2ccccc2c2ccccc21)c1ccccc1 (centres undefined)	i	1	i	-14	i	i
C=CCOc1ccccc1CNCCc1ccc(S(N)(=O)=O)cc1	i	-4	i	-21	·	·
CC(C)CNC(=O)c1ccc(NC(=O)c2cccs2)cc1	i	0	i	·	·	·
c1ccc(C[C@H]2CN=C(Nc3ccccc3)N2CCC2CCCC2)cc1	-6.8*	-8	i	9	56%*	i
Cc1nn2c(NCCN3CCOCC3)c3c(nc2c1-c1ccccc1)CCCC3	i	1	i	14	·	·
